# Assay outcomes: PubChem BioAssay, several laboratories
# Gli-Sufu block – Gli-Sufu pathway antagonists, primary screen, luciferase luminescence, Sufu-KO-LIGHT cells, uHTS; Sufu-KO-LIGHT fibroblasts, Gli luciferase reporter luminescence; inhibition, % at 5 µM; actives 0.74% (n = 340,000); AID 588413, 2011;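 active = inhibition above about 55%, limit read from the data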;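 note: 0% = DMSO-treated cells and 100% = wells with medium but no cells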
# COUP-TFII inh – NR2F2 transcriptional activity inhibitors, primary screen, cell-based, luciferase reporter, HEK293T, luminescence; COUP transcription factor 2 (Homo sapiens), P24468; HEK293T NGFI-A luciferase reporter; inhibition, % at 8.6 µM; actives 0.7% (n = 370,000);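 active = inhibition above a per-plate cutoff, mean inhibition of test wells between control levels plus 3 SD, cut at about 38% in these data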;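 note: cells cotransfected with COUP-TFII expression vector driving the NGFI-A reporter; 0% = median of COUP-TF2 test wells and 100% = reporter-only cells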
# Target sequence (P24468 whole entry, looked up): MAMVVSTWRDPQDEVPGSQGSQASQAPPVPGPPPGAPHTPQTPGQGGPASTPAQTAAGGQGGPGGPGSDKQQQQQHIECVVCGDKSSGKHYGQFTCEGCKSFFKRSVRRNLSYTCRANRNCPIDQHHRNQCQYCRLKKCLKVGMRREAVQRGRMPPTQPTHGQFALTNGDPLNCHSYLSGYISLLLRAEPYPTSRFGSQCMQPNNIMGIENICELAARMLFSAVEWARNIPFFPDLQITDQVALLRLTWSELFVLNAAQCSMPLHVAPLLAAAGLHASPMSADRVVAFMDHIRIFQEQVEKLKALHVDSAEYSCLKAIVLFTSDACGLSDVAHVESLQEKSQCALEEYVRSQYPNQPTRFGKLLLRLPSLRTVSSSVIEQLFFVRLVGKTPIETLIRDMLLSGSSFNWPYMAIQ
# HIV Env fusion – inhibitors of HIV-1 Env-driven cell-cell fusion, primary screen, HeLa-JRFL effector, CEM21 target cells, luciferase | inhibition, % at 12.3 µM | actives 1.1% (n = 360,000) | AID 651610, 2012;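 active = mean replicate inhibition score of at least 50 and every replicate individually at or above 50; inconclusive = only one of the two criteria met; inactive = mean below 50 and not all replicates reaching 50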;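 note: 0% = plate neutral controls and 100% = maraviroc near 300 nM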
# GalR3 antagonist – GalR3 antagonists in HEK293 cells, primary screen, cell-based, fluorescence readout; AID 651719, 2012; HEK293 GalR3-CNG cAMP membrane potential fluorescence; galR3 body fused to GalR1 C-terminus; actives 0.44% (n = 360,000); inhibition, % at 3 µM;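 active = inhibition above the screen-wide average plus 3 SD, cut at about 13% in these data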;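 note: forskolin and galanin both at EC90 stimulate the cells; cAMP rise reported by CNG channel membrane potential dye signal; 0% = forskolin plus galanin with DMSO and 100% = forskolin alone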
# Target sequence (O60755 1-299 limits assumed): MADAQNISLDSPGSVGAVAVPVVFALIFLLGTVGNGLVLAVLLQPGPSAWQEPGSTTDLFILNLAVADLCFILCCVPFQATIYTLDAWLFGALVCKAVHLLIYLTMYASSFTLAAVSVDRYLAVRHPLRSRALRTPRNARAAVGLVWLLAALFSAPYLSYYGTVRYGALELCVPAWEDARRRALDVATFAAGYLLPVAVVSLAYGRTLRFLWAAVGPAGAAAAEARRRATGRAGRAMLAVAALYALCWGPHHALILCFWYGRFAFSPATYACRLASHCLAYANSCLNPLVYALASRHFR
# aDG glyco up – activators of alpha-DG glycosylation, primary screen, uHTS, Pro5-aDG cells, AlphaScreen; actives 0.22% (n = 360,000); alpha-DG glycosylation AlphaScreen (IIH6); 0% Pro5, 100% B10-LARGE cell signal; AID 624168, 2012; activation, % at 10 µM;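 active = activation of at least 8% versus controls, or a plate z-score of at least 8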;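 note: Pro5 are CHO cells carrying HIG-tagged alpha-DG that lacks glycosylation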
# Gal4-VP16 ctr – Gal4-VP16 luciferase reporter inhibitors, counter-screen for COUP-TFII antagonist project, cell-based, luminescence, HEK293; shares compounds with COUP-TFII inh; inhibition, % at 8.5 µM; actives 25% (n = 2,500); AID 687007, 2013; in the data active = inhibition above about 13%
# COUP-TFII conf – NR2F2 transcriptional activity inhibitors, confirmation, cell-based, luciferase reporter, HEK293, triplicate; shares compounds with COUP-TFII inh; HEK293 NGFI-A luciferase reporter, luminescence; inhibition, % at 8.5 µM; actives 45% (n = 2,500);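 active = mean inhibition over three repeats above a set limit taken from the earlier primary screen, cut at about 38% in these data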;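 note: 100% = cells given the luciferase reporter alone without the COUP-TF2 vector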
# An asterisk follows results filed as active; i = inactive; u = inconclusive; x = no result shown; ! = repeats disagree; [ ] = dose if it differs, or a comment. The list is not random: actives were taken first. Their share in the collection is about 2.1%.
SMILES,Gli-Sufu block,COUP-TFII inh,HIV Env fusion,GalR3 antagonist,aDG glyco up,Gal4-VP16 ctr,COUP-TFII conf
NC(=O)c1nsc(C(=O)N(c2ccc(F)cc2)C(C(=O)NCC2CCCO2)c2c[nH]c3ccccc23)c1N (configuration not stated),12.8,-5.4,13.1,-7.7,0.1,x,x
COC(=O)c1ccc2nc(Nc3nc4c(F)cc(F)cc4s3)sc2c1,49.1,66.1*,39.6,-4.3,-0.1,26.1*,81.6*
COc1cc(NC(=O)c2cnc(N)o2)cc(C(=O)Nc2cccc(C(F)(F)F)c2)c1,6.0,66.1*!,23.6,-4.9,-0.1,-21.1,21.9
COc1ccc(NS(=O)(=O)c2cccc(C(=O)NN=Cc3ccc(OC)cc3OC)c2)cc1,-6.0,37.6*,9.5,-3.6,0.0,-7.0,-5.3
CCOc1ccc2cc(C(=O)c3ccccc3)c(=O)oc2c1,-31.2,-31.4,x,3.3,0.1,x,x
C[C@@H]1CN([C@H](C)CO)C(=O)Cc2cc(NC(=O)Nc3ccc4c(c3)OCO4)ccc2O[C@@H]1CN(C)S(=O)(=O)c1cn(C)cn1,x,x,8.0[16.7 µM],x,x,x,x
O=C1/C(=C\c2ccccc2)CN(C(=O)CCN2CCCCC2)C/C1=C/c1ccccc1,7.4,63.0*,i,-4.3,-0.3,64.0*,63.1*
COc1cc(/C=N/NC(N)=S)cc(Br)c1OCc1ccccc1F,32.5,52.1*,41.4,-9.3,-0.4,24.1*,50.8*
Cc1cccc(OCC(=O)Nc2ccc(N3CCN(C(=O)c4ccco4)CC3)cc2)c1,25.3,63.7*,x,8.2,3.4,1.0,34.3
C[C@H](CO)N1C[C@H](C)[C@@H](CN(C)Cc2ccc(Cl)c(Cl)c2)Oc2ccc(NC(=O)CCC(F)(F)F)cc2CC1=O,x,x,9.2[16.7 µM],x,x,x,x
CCN(CC)S(=O)(=O)c1cccc(C(=O)Nc2nc3cc4c(cc3s2)OCCO4)c1,-7.3,58.1*,61.7*,-4.5,0.7,-9.4,32.4
CCC(c1nnnn1Cc1ccc(F)cc1)N1CCN(C2CCCCC2)CC1 (configuration not stated),9.1,3.5,x,-3.0,-0.6,x,x
S=C(Nc1ccc(Nc2ccccc2)cc1)Nc1ccccn1,34.7,39.0*,32.9,3.9,9.4*,-30.2,16.1
C[C@@H]1CN([C@H](C)CO)S(=O)(=O)c2ccc(Br)cc2O[C@H]1CN(C)S(=O)(=O)c1ccc(F)cc1,x,x,20.1[16.7 µM],x,x,x,x
Cc1oc(-c2cc(F)ccc2F)nc1CN1CCN(c2ncnc3ccccc23)CC1,53.8,43.0*,42.3,-8.8,3.6,0.9,22.7
Clc1ccc2nc(CNc3nc(N4CCOCC4)nc4c3ncn4-c3ccsc3)[nH]c2c1,x,69.5*,x,x,x,18.6*,45.4*
O=C(Nc1ccc2c(c1)OCO2)N[C@H]1C=C[C@@H](CC(=O)N2CCN(c3ccccc3)CC2)O[C@@H]1CO,x,x,16.2[16.7 µM],x,x,x,x
COC(=O)CCCNC(=O)CCc1nnc(-c2ccc(-c3ccccc3)cc2)o1,-15.7,52.4*,29.1,-9.0,0.1,12.3,10.7
COCCNC(=O)C[C@@H]1C[C@H]2c3cc(NS(=O)(=O)c4ccccc4)ccc3O[C@H]2[C@H](CO)O1,x,x,-11.5[16.7 µM],x,x,x,x
Cc1cc(/C=C2\SC(=S)N(Cc3ccco3)C2=O)c(C)n1-c1cccnc1,-26.3,-4.3,-12.8,0.1,-0.6,x,x
C[C@@H]1CN([C@H](C)CO)C(=O)c2cc(C#CCN(C)C)cnc2O[C@H]1CN(C)C(=O)NC1CCCCC1,x,x,16.7[16.7 µM],x,x,x,x
Cc1sc(NC(=O)CN2CCOCC2)nc1-c1ccc2c(c1)CCN2S(=O)(=O)c1ccccc1,45.3,64.9*,x,-6.7,2.2,8.5,56.0*
C[C@H]1Cn2cnc(C(=O)N3CCN(C(=O)OC(C)(C)C)CC3)c2C(=O)N1,x,4.1,-37.2,-0.1,x,x,x
CC(C)NC[C@H](O)c1ccc(O)c(O)c1,2.2,-59.8,7.4,-7.3,0.2,x,x
CC(C)(C)c1ccc(-c2noc(CCC(N)=O)n2)cc1,75.8*,84.9*,100.1*,-3.6,-0.2,72.4*,88.3*
SMILES,Gli-Sufu block,COUP-TFII inh,HIV Env fusion,GalR3 antagonist,aDG glyco up,Gal4-VP16 ctr,COUP-TFII conf
O=C(NCC[C@@H]1CC[C@@H](NC(=O)c2cccnc2)[C@@H](CO)O1)Nc1ccc(C(F)(F)F)cc1,x,x,15.0[16.7 µM],x,x,x,x
COc1ccc(NC(=O)c2cc3c(s2)CCC(C)C3)cc1S(=O)(=O)N1CCOCC1 (configuration not stated),28.2,60.2*,27.6,-3.1,0.6,-16.0,28.1
COc1ccc(NC(=O)N(C)C[C@H]2Oc3cc(C#CCN(C)C)ccc3S(=O)(=O)N([C@H](C)CO)C[C@@H]2C)cc1,x,x,-22.4[16.7 µM],x,x,x,x
CCc1c(C)nc2ncnn2c1Nc1ccc(C)cc1,13.6,16.7,28.4,-3.4,0.0,x,x
C[C@H]1CN([C@@H](C)CO)C(=O)Cc2cc(NC(=O)NC3CCCCC3)ccc2O[C@@H]1CN(C)CC1CC1,x,x,0.1[16.7 µM],x,x,x,x
CC(=O)c1c(C)[nH]c(C(=O)OCc2ccccc2)c1C,-51.6,-25.4,3.1,1.6,1.9,x,x
N=C1C=CC(=C(c2ccc(N)cc2)c2ccc(N)cc2)C=C1,50.6,45.6*,u,-6.1,1.3,14.1*,62.9*
CC1=C(CO)C(=O)OC([C@@H](C)C2CC[C@H]3C4C[C@H]5O[C@]56[C@@H](O)C=CC(=O)[C@]6(C)C4CC[C@]23C)C1 (some centres not stated),16.3,43.7*,x,-6.5,-0.4,49.1*,41.0*
O=C(CCCN1C(=O)/C(=C/c2ccccc2Cl)SC1=S)NNC(=O)c1ccccc1Cl,30.5,69.3*,49.3,-6.5,0.7,69.1*,70.5*
c1ccn(-c2ccc(-c3noc(CCc4ccncc4)n3)cc2)c1,x,50.8*,x,x,x,-24.1,19.9
CCN(CC)c1ccc(C(=O)NNC(=O)CCl)cc1,-40.0,5.2,18.4,0.9,0.0,x,x
CN(C(=O)c1cccc(NC(=O)Cc2ccc(NC(=O)C3CCCN(C(=O)CCc4ccccc4)C3)cc2)c1)C1CCCCC1 (configuration not stated),17.5,77.3*,48.6,-9.1,0.1,-0.5,62.1*
CO[C@@H]1CN(C)C(=O)c2cc(NC(=O)NC(C)C)ccc2OC[C@@H](C)N(Cc2ccccc2)C[C@@H]1C,x,x,-1.3[16.7 µM],x,x,x,x
CCN(CC)CCC(=O)N1C/C(=C/c2ccccc2)C(=O)/C(=C\c2ccccc2)C1,-2.7,74.5*,x,-4.4,-0.3,66.7*,65.2*
